Bioassay records as filed in PubChem BioAssay.
Not all results are given here.
aSyn 5UTR act = Activators working through SNCA 5'UTR binding (MLPCN). alpha-synuclein 5'UTR reporter, activators screen. activity score, % (tested at 7.5 µM), hits read low. actives 7.1% (n = 300,000). AID 1814; in the data active = activity score below about -60%
* = called active by the depositor.

SMILES	aSyn 5UTR act
CCOC(=O)Cc1c(C)nc2c(-c3ccccc3)cnn2c1C	-70.3*
Cc1ccc(C(=O)/C=C/c2ccc(-c3ccc(C)cc3)o2)cc1	-72.5*
C=CCSc1nncn1/N=C/c1ccc(OC)cc1	-98.6*
COc1ccc(/C=C/C(=O)Nc2ccc(-n3nncc3-c3ccc(OC)c(OC)c3)cc2)cc1OC	59.0
Cc1ccc(Nc2cc(C)c3c(O)cccc3n2)cc1C	-117.6*
Cc1cc(NC(=O)c2ccc([N+](=O)[O-])cc2Cl)no1	-129.5*
COCCCNC(=O)C(=O)Nc1ccc2c(c1)N(S(=O)(=O)c1cccs1)CCC2	56.8
COc1ccccc1/C=C1\SC(N2CCC(C)CC2)=NC1=O	-94.1*
COc1ccc2c(c1)oc(=O)c1cc(OC)ccc12	-181.9*
CC(=O)c1cccc(NC(=O)c2cnn(-c3ccccc3)c2C)c1	-181.0*
COCCN(C(=O)c1ccccc1F)c1nc(-c2ccc(OC)cc2)cs1	-72.8*
Oc1cccc2ccc(/C=C/c3c(F)cccc3Cl)nc12	-114.0*
CC(/C=C/c1ccccc1)=N\NC(N)=S	-100.2*
O=C(CC1C(=O)NCCN1Cc1ccc(F)cc1Cl)NCc1ccon1 (configuration not stated)	-68.1*
CCCc1ccc(C(=O)O/N=C(\N)c2ccccn2)cc1	71.7
Cn1c(=O)c2c(nc(SCCN3CCOCC3)n2Cc2ccc(F)cc2)n(C)c1=O	-129.8*
Cc1cc2oc(C(=O)Nc3nonc3C)c(C)c2cc1C	-174.6*
Cn1nccc1C(=O)NC(=S)Nc1sc2c(c1C#N)CCCCC2	-148.3*
CC1CCN(C(=O)Nc2ccc3nsnc3c2)CC1	-126.3*
FC(F)Sc1ccc(Nc2ncnc3nc[nH]c23)cc1	-73.3*
O=C(NC(=S)NNC(=O)[C@H]1C[C@@H]1c1ccccc1)c1cccc(F)c1	67.2
Sc1oc(-c2ccccc2)cc1C=Nc1ccccc1	-116.9*
O=C(Cc1sc(Nc2ccccc2)nc1-c1ccccc1)NCc1ccccn1	-182.4*
O=C(Nc1ccc(Cl)cc1)c1ccc(OCC2CCCO2)cc1 (configuration not stated)	-201.9*
Nc1c(C(=O)O)cnc2c(-c3ccc(Cl)cc3)cnn12	-72.0*
SMILES	aSyn 5UTR act
COc1ccccc1C(=O)NC(=O)Nc1cccc(Cl)c1	-128.7*
Cc1cc(C)c2cccc(NC(=S)NC(=O)c3ccccc3)c2n1	-76.4*
O=S(=O)(c1ccccc1)n1nc(-c2ccccc2)nc1NCc1ccco1	-64.7*
O=[N+]([O-])c1cccc(C2Nc3cccc4cccc(c34)N2)c1	-71.7*
CN(C)c1ccc(C2NC(=O)c3ccccc3N2)cc1 (configuration not stated)	-130.6*
CCC(=O)c1ccc(OCc2ccc(C#N)cc2)cc1	-112.2*
Oc1ccc(-c2csc(Nc3ncccn3)n2)cc1O	-177.8*
C/C(=N\NC(=O)c1cc(Br)ccc1O)c1cccs1	-110.8*
O=C(CCn1nnc2ccccc21)N1CCN(c2ccccc2)CC1	-118.9*
C=CCn1c(=O)c2ccccc2n2c(Sc3nnnn3-c3ccccc3)nnc12	-74.2*
COc1ccc(/C(C#N)=C/c2ccccn2)cc1	-172.0*
CCOc1ncccc1C(=O)OCc1ccc(C(=O)OC)cc1	-126.0*
O=C1CN(c2ccccc2)C(=S)N1C(=O)c1ccccc1	-153.6*
CCOC(=O)c1ccc(NC(=S)Nc2ccccn2)cc1	-136.8*
COc1ccccc1NC(=O)C(=O)c1cn(CC(=O)N2CCOCC2)c2ccccc12	-118.5*
COc1ccc(Br)cc1/C=C/C(=O)Nc1ccc(C)cc1	-86.3*
Cn1c(C(=O)N2COCC2(C)C)cc2c(=O)n3ccccc3nc21	-80.9*
COc1ccccc1-c1cc(C(=O)N2CCCC2)no1	-133.4*
COC(=O)c1cc(NC(=O)/C=C/c2ccccc2)ccc1O	-140.5*
Cc1cc2ccccc2n1CCNC(=O)c1ccc(Br)o1	-77.6*
CCc1ccc(Nc2nnc(SCC(=O)Nc3cccnc3Cl)s2)cc1	-64.4*
COc1ccc(C=Nc2cccc3c(=O)[nH][nH]c(=O)c23)c2ccccc12	-67.4*
Cc1nc(NC(=O)c2cnccn2)ccc1Br	-101.2*
COc1ccc(Br)c(-c2nnc(CS(=O)(=O)c3ccccc3)o2)c1	-85.0*
Cc1ccc(/C=C2/NC(=O)N(c3ccccc3)C2=O)o1	-104.7*
SMILES	aSyn 5UTR act
CC(C)c1ccc(NC(=S)NC2CCCCCC2)cc1	-184.7*
CC1CCN(C(=O)Cn2cnc3c(cnn3C(C)(C)C)c2=O)CC1	-85.1*
CCCCOC(=O)Nc1cccc(Cl)c1C	-104.1*
CCN(CC(=O)Nc1ccccc1C(F)(F)F)C(=O)c1oc2ccc(OC)cc2c1C	-64.7*
CCCCc1ccc(Nc2ncccc2C#N)cc1	-86.6*
CC(C)c1ccc(-n2c(-c3ccccc3)c[n+]3c2CCc2ccccc2-3)cc1	78.2
CC(C)n1cnc2cc(NCc3nc4ccccc4n3C)ccc21	-115.1*
CCN1/C(=C/c2sc(-c3ccccc3C)c[n+]2C)Sc2ccccc21	94.4
COc1ccc(Cc2nc3ccc(C(=O)NCC(C)(C)OC)cc3o2)cc1	-116.0*
CCCC1CC(=O)OC1(C)C(=O)CSc1n[nH]c(-c2ccccc2)n1 (configuration not stated)	-65.7*
O=C(Oc1ccc(-c2ccccc2)cc1)N1CCCCC1	-169.2*
O=CC1=C(c2ccccc2)Oc2ccccc2O1	-61.8*
CCOC(=O)c1ccc(N2Cc3ccccc3C2=NC(=O)c2cccc([N+](=O)[O-])c2)cc1	-211.6*
CN(C)CCCN(C(=O)c1ccc2c(c1)OCCO2)c1nc2ccc(Cl)cc2s1	-133.5*
CN1CCc2c(sc(NC(=O)c3ccc4ccccc4c3)c2C(N)=O)C1	-108.2*
O=S(=O)(Nc1ccc(-c2nc3cccnc3s2)cc1)c1ccc(Cl)s1	-121.5*
Cc1cccc(NC(=O)Nc2ccccc2)n1	-76.5*
Cc1ccc(Nc2nc(COC(=O)COc3ccc(C=O)cc3)cs2)cc1	-107.4*
O=c1[nH]c2ccccc2nc1/C=C/c1ccc(Cl)cc1	-227.2*
O=c1cc(Cl)[nH]c(=O)n1Cc1ccc(F)cc1	-86.9*
C/C(=C\c1ccccc1)C(=O)Nc1ccc(Cl)cn1	-180.1*
S=C(Nc1cc(Cl)cc(Cl)c1)NC1CCN(Cc2ccccc2)CC1	72.0
CN(C(=O)c1ccco1)c1nc(-c2ccc(F)cc2)cs1	-146.2*
CCc1ccc(C(=O)CN2CCSC2=N)cc1	-108.7*
CCOC(=O)c1ccccc1NC1c2ccccc2C(=O)N1c1ccc(C)cn1 (configuration not stated)	-85.3*
SMILES	aSyn 5UTR act
COc1ccccc1-n1c(C)cc(/C=C2\C(=N)N3N=C(CC(=O)N4CCOCC4)SC3=NC2=O)c1C	-71.6*
CC(/C=N/N1CCN(c2ccccc2)CC1)=C\c1ccco1	-101.4*
O=C(Nc1nc(-c2ccccc2)cs1)Nc1ccc(F)cc1F	-63.4*
COc1ccccc1N1CCN(Cc2ccc(O)c3ncccc23)CC1	76.6
Cc1ccc(C)c(Nc2nc(N)c3ccccc3n2)c1	-157.4*
O=C(N/N=C/c1ccc2nccnc2c1)c1ccccc1O	-149.8*
O=C(Nc1ccc(-c2nc3ncccc3o2)cc1)c1ccc([N+](=O)[O-])o1	100.3
Cc1ccc(C(=O)Nc2nc3ccccc3n2CCN2CCCC2)cc1	-76.0*
O=C(CCOc1ccccc1)Nc1ccc(Br)cc1	-113.0*
CN(/N=C/c1cc([N+](=O)[O-])ccc1O)c1ccccc1	-158.8*
